Assay results: PubChem BioAssay AID1851 (National Center for Advancing Translational Sciences (NCATS), 2009)
Screen size: about 16,000 compounds; about 2,600 (16%) were called active. About 20% were inconclusive and are not listed. Calls come from the whole dose curve; as a rule, active = well fitted curve in the direction sought with a large enough effect; inconclusive = small, poorly fitted or top-dose-only effect, or effect the other way; inactive = no such curve, though single readings can be large or run the other way. The list is a sample of the results.

molecular target: Cytochrome P450 2D6 (Homo sapiens) (UniProt P10635); test: Cytochrome panel assay with activity outcomes; conditions: recombinant CYP, pro-luciferin dealkylation, luminescence, p450-cyp2d6; series mostly up to 57.1 µM
Experimental: The P450 gene superfamily is involved in the metabolism and clearance of xenobiotics. This assay used various human CYP P450 isozymes to measure the dealkylation of various pro-luciferin substrates to luciferin. The luciferin is then measured by luminescence after the addition of a luciferase detection reagent. Pro-luciferin substrate concentration in the assay was equal to its KM for its CYP P450 isozyme. Inhibitors and some substrates limit the production of luciferin, and decrease measured luminescence.
NCGC Assay Protocol Summary:
1, Reagent, 2 uL, Isozyme and Pro-Luciferin
2, Library compounds, 23 nl, 40 uM to 0.24 nM dilution series
3, Controls, 23 nl, Isozyme specific inhibitor
4, Reagent, 2 uL, NADPH regeneration solution
5, Incubation time, 60 min, Isozyme specific temperature
6, Reagent, 4ul, Detection reagent
7, Incubation time, 20 min, Isozyme specific temperature
8, Detection, 1 sec, ViewLux luminescent read
The luciferase-based P450-GloTM Screening Systems were obtained from Promega (Madison, WI) for CYP 1A2 (V9770), CYP 2C9 (V9790), CYP2 C19 (V9880), CYP 2D6 (V9890), and CYP 3A4 Luciferin-PPXE (V9910) and were adapted for 1,536-well microplates and an automated protocol. The control compounds furafylline for 1A2 (F124), sulfaphenazole for CYP 2C9 (S0758), ketoconazole for CYP 2C19 (K1003), quinidine for 2D6 (Q3625), and ketoconazole for 3A4 (K1003) were purchased from Sigma Aldrich (St. Louis, MO). Recombinant P450 enzymes were obtained from baculovirus constructs expressed in insect cells (BD/Gentest).
Medium-binding white solid Kalypsys plates used. Mixtures kept on ice. 1A2: 10 nM 1A2, 100 uM Luc-ME, 100 mM KPO4; 2C9: 10 nM 2C9, 100 uM Luc-H, 25 mM KPO4; 2C19: 5 nM 2C19, 10 uM Luc-H EGE, 50 mM KPO4; 2D6: 5 nM 2D6, 30 uM Luc-ME EGE, 100 mM KPO4; 3A4: 10 nM, 25 uM Luc-PPXE. All amounts are reflected in their final concentration, working concentration is 2x.
NADPH regeneration solution: 1.3 mM NADP+, 3.3 mM glucose-6-phosphate, 3.3 mM MgCl2, 0.4 U/mL glucose-6-phosphate dehydrogenase for all isozymes, 200 mM KPO4 for 3A4. Mixture prepared at RT but kept on ice during automated run.
RT incubation in auxilliary plate hotel for 1A2, 2D6, and 3A4; 37C for 2C9 and 2C19.
Keywords: P450, CYP1A2, CYP2C19, CYP2C9, CYP2D6, CYP3A4, Luciferase, MLSMR, MLSCN, NIH Roadmap, qHTS, NCGC

Chain of Cytochrome P450 2D6 (Homo sapiens) (P10635 whole entry, looked up): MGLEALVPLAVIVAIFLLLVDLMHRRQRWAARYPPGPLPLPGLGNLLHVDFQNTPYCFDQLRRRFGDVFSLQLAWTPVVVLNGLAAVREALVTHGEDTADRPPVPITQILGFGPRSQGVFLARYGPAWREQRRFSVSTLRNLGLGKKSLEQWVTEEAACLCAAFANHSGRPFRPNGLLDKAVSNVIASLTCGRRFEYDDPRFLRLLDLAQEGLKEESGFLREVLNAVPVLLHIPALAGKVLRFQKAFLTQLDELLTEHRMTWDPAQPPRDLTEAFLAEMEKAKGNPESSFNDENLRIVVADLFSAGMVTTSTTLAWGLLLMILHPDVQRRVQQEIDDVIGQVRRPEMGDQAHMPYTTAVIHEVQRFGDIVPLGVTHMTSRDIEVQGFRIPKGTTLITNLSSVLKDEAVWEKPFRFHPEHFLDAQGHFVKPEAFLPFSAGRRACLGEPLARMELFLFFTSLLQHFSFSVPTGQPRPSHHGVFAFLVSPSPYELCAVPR

Structure (SMILES) | AC50
O=C(N/N=C/c1ccc(O)cc1)c1ccc(COc2cc(Cl)ccc2Cl)o1 | inactive
NCCCC(=O)O | inactive
COc1cccc(=O)c2c(C)n(-c3cc(C)cc(C)c3)c(C)c12 | inactive
COc1cc(-c2nnc(-c3ccc(N4CCOCC4)cc3)o2)cc(OC)c1OC | inactive
CC1(O)CC(=O)N(c2ccccc2)O1 (centres undefined) | inactive
CCc1ccc(-c2cc(C(=O)NCc3ccco3)c3ccccc3n2)s1 | inactive
Fc1ccc(-c2ccnc3nc(N4CCOCC4)nn23)cc1 | inactive
CCOC(=O)c1cc2c(C(F)(F)F)cc(-c3ccccc3)nc2o1 | inactive
CCn1c(-c2ccccc2Cl)nn(CC(=O)Nc2ccccc2OC)c1=S | inactive
Clc1ccc(C2=C3CCCCn4c(-c5ccccc5)c[n+](c43)C2)cc1 | 1 µM (active)
O=C(O)/C=C\c1ccc(Cn2ccnc2)cc1 | inactive
CCOC(=O)c1cc2c(C)n(-c3ccc(C)cc3)c(C)c2ccc1=O | inactive
O=C(Oc1ccccc1)N1CCC2(CC1)CCN(c1ccccn1)CC2 | inactive
Cc1c(-c2ccccc2)oc2c(C(=O)OCCN3CCCCC3)cccc2c1=O | 7.94 µM (active)
CN1CCN2c3ncccc3Cc3ccccc3C2C1 (centres undefined) | 0.501 µM (active)
Cc1nc(-c2cccnc2)sc1C(N)=O | inactive
COCCNc1nc(-c2ccccc2C)nc2ccccc12 | inactive
CN1CCC2(CC1)CCN(C(=O)c1ccncc1)CC2 | inactive
Cc1ccccc1S(=O)(=O)Oc1ccccc1C(=O)Oc1ccccc1 | inactive
CCCCN(C)C(=O)c1coc(=O)c2ccccc12 | inactive
CCCC[C@H]1C[C@@H]1[C@@H]1N(P(=O)(c2ccccc2)c2ccccc2)C[C@@](O)(c2ccccc2)CC12CC2 | 15.8 µM (active)
Cc1ccc(C)c(OCCCC(C)(C)C(=O)O)c1 | inactive
O=C(Nc1ccc(Cl)cc1)OCCn1nnnc1C(c1ccccc1Cl)N1CCOCC1 (centres undefined) | 15.8 µM (active)
CC(C)(C)C(=O)OCOC(=O)[C@@H]1N2C(=O)[C@@H](NC(=O)[C@H](N)c3ccccc3)[C@H]2SC1(C)C | inactive
CC(=O)c1cccc(NC(=O)c2csc(-n3nc(C)cc3C(F)(F)F)n2)c1 | inactive
COc1ccccc1NC(=O)c1sc2ncn(Cc3ccccc3C)c(=O)c2c1C | inactive
COc1cc(C2C(C#N)=C(N)OC3=C2C(=O)CCC3)c([N+](=O)[O-])cc1OC (centres undefined) | inactive
CCC(CC)C(=O)c1c[nH]c(C(=O)NCCc2ccccn2)c1 | inactive
COc1ncc2nc(-c3ccccc3)c(=O)n(C)c2n1 | inactive
